Bioassay records (PubChem)
GALC G270D up – A Novel Cell-Based Assay to Identify Small Molecules for B -Galactocerebrosidase; 145M-Twi-hGALC-G270D cells (Twitcher mouse brain line with human GALC G270D), HMU-beta-Gal fluorescence, 48 h; Potency, µM (highest dose often 57.5 µM), most hits filed as activators; 0.1% of 45,000 active; also: potency is read from the fitted curve at half-maximal effect; 0% is about no effect; nearly all actives have a fitted effect of over 65% in size
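Fluorescence readout: HMU-β-gal cleavage by mutant GALC (0.1 mM final, citrate/phosphate pH 5.2 with 1 mg/mL taurocholate), stopped with carbonate/bicarbonate plus Triton X-100. Cells: murine Twitcher 145M-Twi expressing human G270D GALC; qHTS for activators.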
B2AR arrestin ag – qHTS assay of beta-arrestin-biased ligands of beta2-adrenergic receptor: NCGC Sytravon Library Screen | HTLA Tango cells, beta-arrestin recruitment, luciferase luminescence, 18 h | Potency, µM (titrated, usually from 46.1 µM), hits mostly activators | AID 1347077, 2019 | 44,000 tested, under 10 active | Beta-2 adrenergic receptor (Homo sapiens), P07550;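 also: potency is read from the fitted curve at half-maximal effect; 0% = DMSO and full agonism = EC100 isoproterenol or metaproterenol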
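Tango cell line, 1% FBS DMEM; cpd titration up to 46 microM; 18 hr, 37 degrees C, 5% CO2. Luciferin/ATP substrate mix added, 15 min RT, luminescence. %Activity, CRC fitting, curve-class categorization.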
GPR32 ag – qHTS for Agonists of Human Resolvin D1 Receptor DRV1 | 2.5% of 48,000 active | CHO-K1 GPR32 beta-arrestin PathHunter luminescence, 90 min; zero percent set by DMSO-only wells | Probable G-protein coupled receptor 32 (Homo sapiens), O75388 | activation, % at 76.9 µM | AID 1346428, 2018;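 active = activation of at least 60% and not above a set upper limit, about 1 call in 100 departs from these limits; inconclusive = activation of 40% to 60%, or above that upper limit; inactive = activation under 40%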; also: 0% is about no effect
Target sequence (O75388 whole entry, looked up): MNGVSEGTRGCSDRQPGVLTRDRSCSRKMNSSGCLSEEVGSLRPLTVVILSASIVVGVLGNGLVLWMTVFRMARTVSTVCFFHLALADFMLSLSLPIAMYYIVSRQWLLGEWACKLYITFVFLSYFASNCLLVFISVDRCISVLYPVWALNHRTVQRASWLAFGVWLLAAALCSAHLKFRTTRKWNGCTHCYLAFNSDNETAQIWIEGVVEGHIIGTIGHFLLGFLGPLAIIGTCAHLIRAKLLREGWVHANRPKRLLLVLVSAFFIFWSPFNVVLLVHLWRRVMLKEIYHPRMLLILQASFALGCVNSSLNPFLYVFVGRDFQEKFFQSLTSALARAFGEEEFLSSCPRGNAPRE
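Cells are plated overnight, treated with compounds in DMSO for 90 minutes at 37 °C, and developed with PathHunter detection reagent for 1 hour before luminescence is read; signal reflects beta-arrestin binding to GPR32 in engineered CHO-K1 cells.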
NTMT1 inhibitor – Primary qHTS for Inhibitors of N-terminal methyltransferase 1 (NTMT1): MTaseGlo Assay | N-terminal Xaa-Pro-Lys N-methyltransferase 1 (Homo sapiens), Q9BV86 | NTMT1 MTase-Glo SAH luminescence, purified enzyme | 2.5% of 59,000 active | Potency, µM (titrated, usually from 114 µM), inactives show at the highest dose activity change, negative = inhibition, actives largely listed as inhibitors;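 also: potency is read from the fitted curve at half-maximal effect; plate controls were DMSO vehicle for no effect and no enzyme for full effect; nearly all actives have a fitted effect of over 65% in size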
Target sequence (Q9BV86 whole entry, looked up): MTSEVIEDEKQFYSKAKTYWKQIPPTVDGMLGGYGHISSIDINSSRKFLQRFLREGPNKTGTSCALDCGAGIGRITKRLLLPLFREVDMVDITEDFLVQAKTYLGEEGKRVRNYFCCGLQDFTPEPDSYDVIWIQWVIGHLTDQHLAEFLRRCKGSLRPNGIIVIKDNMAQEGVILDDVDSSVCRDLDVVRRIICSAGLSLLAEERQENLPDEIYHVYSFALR
GALK inh – qHTS Assay for Inhibitors of Human Galactokinase (GALK): NCGC Sytravon Library Screen; 44,000 tested, under 10 active; P51570; recombinant GALK, Kinase-Glo ATP luminescence, 1 h; Potency, µM (top dose mostly 57.5 µM), without a hit: at the highest dose activity, negative = inhibition, most hits filed as inhibitors;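 also: plate controls were full GALK reaction for no effect and reaction lacking GALK for full effect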
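5 nM GALK; 35 uM ATP; 100 uM D-galactose; 20 mM HEPES pH 8.0, 5 mM MgCl2, 60 mM NaCl, 1 mM DTT, 0.01% BSA; 1 h RT; Kinase-Glo Plus luminescence.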
DYRK1A inh – Assay for Inhibitors of Dual-Specificity Tyrosine-(Y)-Phosphorylation Regulated Kinase 1A (Kinase-Glo assay) | shares compounds with NTMT1 inhibitor | recombinant DYRK1A, Kinase-Glo ATP depletion luminescence | Potency, µM (doses to about 76.9 µM), for the others: top-dose activity change, negative = inhibition, usual class: inhibitors | 80% of 100 active | AID 2705, 2010
CLK4 KinaseGlo – Confirmation Assay for Inhibitors of CDC-like Kinase 4 (Kinase-Glo Assay): SAR round 2; shares compounds with NTMT1 inhibitor; recombinant Clk4, Kinase-Glo ATP luminescence, 4.5 h; Potency, µM (top dose mostly 76.9 µM), for inactives: at the highest dose activity, negative = inhibition, most hits filed as inhibitors; AID 493204, 2011; 90% of 90 active
NNMT inh – Counterscreen qHTS for Inhibitors of N-terminal methyltransferase 1 (NTMT1): NNMT MTaseGlo assay; shares compounds with NTMT1 inhibitor; NNMT MTase-Glo luminescence, SAH detection; Potency, µM (top dose mostly 57.1 µM), without a hit: at the top dose activity, negative = inhibition, usual class: inhibitors; 10% of 120 active; AID 1645878, 2021
* = called active by the depositor; i = inactive; ? = inconclusive; · = not tested or not shown; ! = not confirmed by another sample; [ ] = another dose, or the depositor's remark. Only some compounds are listed: those with a hit (about 3.6% of all), similar ones and a draw of the others. Unless noted, calls follow the shape of the dose curve; as a rule, active = well fitted curve in the direction sought with a large enough effect; inconclusive = small, poorly fitted or top-dose-only effect, or another doubt; inactive = no such curve, though single readings can be large; an effect the other way counts as inactive or inconclusive.

SMILES	GALC G270D up	B2AR arrestin ag	GPR32 ag	NTMT1 inhibitor	GALK inh	others
COC(=O)C1=C(C)NC(C)=C(C(=O)O[C@@H]2CCCN(Cc3ccccc3)C2)[C@@H]1c1cccc([N+](=O)[O-])c1	i	·	-5	?	·	NNMT inh=3%
COc1ccc(/C=C/C(=O)Nc2ccc(C)cc2)cc1	i	i	-9	1%	-3%
Cc1ccccc1C(=O)Nc1cc2c(cc1N1CCCCC1)n(C)c(=O)n2C	·	i	?	·	-8%
CC(C)(C)Cn1c(N)nc2ccc(-c3[nH]c(C(C)(C)C)nc3-c3ccc(F)cc3)nc21	·	·	·	13µM*	·	NNMT inh=14µM*
CCCN(Cc1cccs1)c1ncnc2ccc(-c3ccc4c(c3)OCO4)cc12	·	·	·	?	·	DYRK1A inh=0.82µM*
COc1ccccc1NC(=O)COC(=O)CC(C)(C)CC1=NS(=O)(=O)c2ccccc2N1	i	?	?	-3%	0%
C=C(C(=O)O)C1CC(O)C2(C)CCCC(C)(O)C2C1 (stereo not given)	·	·	·	-4%[57.5 µM]	·
Cc1ccc(C(=O)/C=C/c2cn(CC(O)CN3CCCCCC3)c3ccccc23)cc1 (stereo not given)	i	i	32	?	-13%
Cc1cc(CS(=O)(=O)c2ccccc2)cc(OCc2ccc(CN3CCC[C@@H]3CO)cc2)c1	·	·	·	8.9µM*!	·	NNMT inh=-6%
Cc1cccc(N2CCN(C(=O)Nc3ccc(F)cc3)CC2C)c1 (stereo not given)	i	i	63*	7%	-1%
CC(C)N1CCc2c(sc(NC(=O)c3ccccc3)c2-c2nc3ccccc3s2)C1	·	·	·	8%	·
CC/C(=C(/c1ccc(/C=C/C(=O)O)cc1)c1ccc2[nH]ncc2c1)c1ccc(F)cc1Cl	·	·	·	32µM*	·
CC(=O)c1ccc(N2CCN(C(=O)c3ccc4c(c3)CC(=O)N4)CC2)cc1	·	·	·	-3%	·
COc1cccc(C(=O)NCCNc2nc3cc(C)cc(C)c3cc2C#N)c1	·	·	·	-6%[57.5 µM]	·	NNMT inh=?
O=C(/C=C/c1ccc(O)cc1)OC[C@H]1O[C@@H](OC(=O)/C=C/c2ccccc2)[C@H](O)[C@@H](O)[C@@H]1O	·	·	·	-10%[29.8 µM]	·
CC(C)=CCC/C(C)=C/CO	i	·	5	6%[57.5 µM]	·
O=C1/C(=C/c2ccc(O)c(O)c2)Oc2ccccc21	·	·	·	28µM*	·
Cc1ccc(CNC(=O)c2c(C)oc3ncnc(N4CCOCC4)c23)cc1	i	i	-9	-29%	2%
C=CC(=O)N1CCCN(c2cc(NCCC(=O)O)nc(-c3ccccn3)n2)CC1	·	·	·	10%[57.5 µM]	·
O=C1NS(=O)(=O)c2cscc21	·	·	·	18%	·
Cc1ccc(-c2ccc(=O)n(CC(=O)NCc3ncc[nH]3)n2)cc1	·	·	·	16%	·
c1ccc(-c2oc3ncnc(NC[C@@H]4CCCO4)c3c2-c2ccccc2)cc1	·	·	·	10µM*	·	NNMT inh=?
O=C(Nc1cc2cc[nH]c2cn1)c1ccccc1	·	·	·	22µM*!	·	NNMT inh=14µM*
CCc1cnn2c(NCc3ccc[n+]([O-])c3)cc(N3CCCC[C@H]3CCO)nc12	·	·	·	-15%	·
CCC(=O)N1c2ccccc2CC1C(=O)NCCN1CCN(c2cc(Cl)ccc2C)CC1 (stereo not given)	i	i	69*	-4%	0%
SMILES	GALC G270D up	B2AR arrestin ag	GPR32 ag	NTMT1 inhibitor	GALK inh	others
CCc1ccc(NC(=O)CSc2nc(-c3ccccc3)c(C#N)c(=O)[nH]2)cc1	i	i	12	-1%	1%
Cc1nc2scc(C)n2c(=O)c1S(=O)(=O)Nc1ccc(N2CCN(S(C)(=O)=O)CC2)cc1	·	i	80*	·	0%
O=C(CN1C(=O)CCSc2ccccc21)Nc1ccc(C(F)(F)F)cc1	i	i	63*	-5%	1%
c1nc2nc(Nc3ccc(N4CCOCC4)cc3)nc(NC3CCCCC3)c2[nH]1	·	·	·	40µM*!	·
Cc1ccc(CNc2ncnc3ccc(-c4ccc([C@@H](C)O)o4)cc23)o1	·	·	·	?	·	CLK4 KinaseGlo=0.18µM*
O=C(Nc1ccccc1)c1ccc(Nc2nnc(-c3ccc(O)cc3)c3ccccc23)cc1	·	·	·	7%[57.5 µM]	·	NNMT inh=?
O=C(O)CSc1cc(NS(=O)(=O)c2ccc(Br)cc2)c2ccccc2c1O	·	·	·	28µM*	·	NNMT inh=?
O=C(CSc1cn(CCNC(=O)c2ccccc2F)c2ccccc12)Nc1ccc(F)cc1	i	i	91*	3%	7%
CCCN(CCC)CC(O)Cn1cc(/C=C/C(=O)c2ccc(OC)cc2)c2ccccc21 (stereo not given)	28µM*	i	-5	-5%	1%
O=C(NC1CCCc2c1cnn2-c1ccc(F)cc1F)c1cnon1 (stereo not given)	·	·	·	7%	·
Cc1ccc(CN(C)c2ncnc3ccc(-c4ccc(CO)o4)cc23)o1	·	·	·	?	·	CLK4 KinaseGlo=0.065µM*
COc1cccc(-c2cn(-c3ccc(CCN4CCC(O)CC4)cc3)c3ncnc(N)c23)c1	·	·	·	13µM*	·	NNMT inh=?
COc1ccc(-n2c(C)c(C(C)=O)c3ccccc32)cc1	·	·	·	4%	·
CCN(CCc1cn(C)cn1)c1ncnc2ccc(-c3ccc4c(c3)OCO4)cc12	·	·	·	?	·	DYRK1A inh=2.3µM*
COc1ccccc1C1c2c(-c3ccc(Cl)cc3)n[nH]c2C(=O)N1c1ccc(C)cc1 (stereo not given)	i	i	-21	16%	6%
